High-throughput results (PubChem)
KCNQ2 enhance = KCNQ2 (rat) channel potentiation. O88943. CHO-K1 KCNQ2, FluxOR thallium flux fluorescence; hits give high values. B-score at 10 µM. 0.54% of 310,000 active. AID 2239;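 active means fluorescence ratio B-score at least 3 SD of library B-scores, with initial fluorescence B-score within 3 of them, cut at about 5.3 in these data; same plate scores as AID 2156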;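 further: B-score of peak minus minimum over baseline fluorescence ratio after K+ and Tl+ stimulus; positive B-score means potentiation of KCNQ2 with more thallium influx and brighter signal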
KCNQ2 block = inhibitors of rat KCNQ2 potassium channel | O88943 | CHO-K1 KCNQ2, FluxOR thallium flux, 20 min; hits give low values | B-score at 10 µM | 1.1% of 310,000 active | AID 2156;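 active means fluorescence ratio B-score at most minus 3 library SDs, with starting brightness B-score within 2 library SDs, cut at about -5.5 in these data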
Kir21 conf inh = confirmation of mouse Kir2.1 potassium channel inhibitors; shares compounds with KCNQ2 enhance; Kir2.1-expressing cells, FluxOR thallium flux fluorescence; hits give low values; Tl flux remaining, % of negative control (hits give low values), % at 10 µM; 41% of 2,300 active; AID 2032;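 active means Primary-screen hit whose thallium flux fell at least 3 control SD below untreated wells in both duplicates, with normal baseline fluorescence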
HEK293 ctr = counter-screen for Kir2.1 inhibitors: effect in parental HEK293 cells | FluxOR thallium flux fluorescence; 0% = unstimulated blank wells | FluxOR signal as % of negative control (100 = no effect), % at 10 µM | shares compounds with KCNQ2 enhance | 19% of 2,300 active | AID 2105;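 active means dye signal at least 3 control SD above or below untreated wells in both duplicates, raw fluorescence within 3, either direction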;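 further: percent is based on the flux ratio of peak minus minimum fluorescence over baseline F0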
CHO-K1 Tl ctr = alters thallium flux in parental CHO-K1 cells, KCNQ2 counter-screen. FluxOR thallium flux fluorescence; zero = vehicle mean+3SD, 100% = vehicle-minus-blank window. activity increase over 3SD of controls, % at 10 µM. 43% of 1,200 active. shares compounds with KCNQ2 enhance. AID 2282;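 active means signal rise of at least 3 SD above the untreated control mean, in both duplicate wells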;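 further: counter screen of KCNQ2 potentiator hits so any rise reflects channel-independent effects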
KCNQ1 pot spec = tests whether KCNQ2 potentiators also act on human KCNQ1 | CHO KCNQ1 stable, FluxOR thallium flux fluorescence; beyond 3SD, as % of vehicle-control signal | 28% of 1,200 active | shares compounds with KCNQ2 enhance | activation over 3SD threshold, % at 10 µM;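 active means fluorescence ratio rise of at least 3 SD of vehicle wells above their mean, in both replicate wells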
Target sequence (P51787 whole entry, looked up): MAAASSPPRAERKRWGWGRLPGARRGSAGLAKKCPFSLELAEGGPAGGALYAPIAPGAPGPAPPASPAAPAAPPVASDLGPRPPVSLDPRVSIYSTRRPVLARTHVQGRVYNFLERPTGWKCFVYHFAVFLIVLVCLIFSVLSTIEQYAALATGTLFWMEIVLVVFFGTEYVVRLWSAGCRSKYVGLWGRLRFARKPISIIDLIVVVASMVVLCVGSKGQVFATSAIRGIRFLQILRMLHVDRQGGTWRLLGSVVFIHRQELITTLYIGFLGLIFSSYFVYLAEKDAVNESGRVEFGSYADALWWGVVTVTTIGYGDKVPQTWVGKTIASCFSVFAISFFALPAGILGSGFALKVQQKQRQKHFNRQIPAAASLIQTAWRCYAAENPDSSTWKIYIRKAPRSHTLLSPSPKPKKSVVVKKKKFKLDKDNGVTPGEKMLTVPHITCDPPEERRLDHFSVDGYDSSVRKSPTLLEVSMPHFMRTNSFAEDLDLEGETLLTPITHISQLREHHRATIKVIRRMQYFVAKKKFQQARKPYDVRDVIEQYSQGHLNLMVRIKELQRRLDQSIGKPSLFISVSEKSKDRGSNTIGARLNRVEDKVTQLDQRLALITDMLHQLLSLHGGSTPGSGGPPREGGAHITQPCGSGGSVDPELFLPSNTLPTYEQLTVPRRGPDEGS
KCNQ2 pot conf = rat KCNQ2 channel potentiator confirmation; shares compounds with KCNQ2 enhance; CHO-KCNQ2 cells, FluxOR thallium flux fluorescence; potentiation, less the hit threshold, % at 10 µM; 68% of 1,200 active;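 active means fluorescence ratio rising 3 SD or more over the vehicle control mean in both replicates, plus primary screen hit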;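 further: peak minus minimum thallium fluorescence divided by baseline after K/Tl stimulus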
Kir2-1 sel = mouse Kir2.1 off-target activity of KCNQ2 potentiators; 2% of 1,200 active; activity over 3SD threshold, % at 10 µM; HEK293 Kir2.1, FluxOR thallium flux fluorescence; shares compounds with KCNQ2 enhance;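 active means fluorescence ratio rise of at least 3 SD above the vehicle-control mean, seen in both replicates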
KCNQ2 W236L pot = potentiates the retigabine-insensitive rat KCNQ2 W236L mutant channel | shares compounds with KCNQ2 enhance | current increase over 3SD of negative controls (%), hits give high values, % at 25 µM | 10% of 940 active | CHO KCNQ2-W236L, automated patch clamp current;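 active means current increase at least 3 SD of the untreated controls above them in both duplicate recordings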
A number is an active result. A selection: hits, their analogues and other compounds. The true share with any hit is near 1.6%.

What do the screens show for `CN(C)c1ccc(N/C=C/C(=O)C(C)(C)C)cc1`?
KCNQ2 block: inactive

Results for COc1cccc(CNC(=O)N[C@@H](C)C(=O)O)c1 ?
KCNQ2 block: inactive

Results for COc1ccccc1CN(C)C(=O)c1cc(-c2cccs2)nc2ccccc12 ?
KCNQ2 block: inactive

How did CN(CCOCCOc1ccc2ccccc2c1)Cc1ccccc1 do in these assays?
KCNQ2 block: inactive; Kir21 conf inh: 17%; HEK293 ctr: inactive

How did Oc1ccccc1CNc1ccc(Br)cn1 do in these assays?
KCNQ2 block: inactive

Results for CCOC(=O)C1=C(COC(=O)c2cc(OC)c(OC)c(OC)c2)NC(=O)NC1C (stereo not given) ?
KCNQ2 enhance: inactive; KCNQ2 block: inactive

What do the screens show for `COc1ccc(C(OC(=O)c2ccco2)C(=O)NC(C)(C)C)cc1` (stereo not given)?
KCNQ2 block: inactive

What do the screens show for `COc1ccc(CC(=O)NNC(=O)COc2ccc(Br)cc2C)cc1OC`?
KCNQ2 block: inactive

Results for O=S(=O)(Nc1nc2ccccc2nc1N1CCN(c2ccccc2F)CC1)c1ccc(Cl)cc1 ?
KCNQ2 enhance: inactive; KCNQ2 block: inactive

How did Cc1cc2ccccc2n1CCNC(=O)Cc1ccccc1 do in these assays?
KCNQ2 block: inactive

What do the screens show for `Cc1ccc(C(=O)NCC2CCCO2)cc1S(=O)(=O)N1CCCCC1` (stereo not given)?
KCNQ2 enhance: inactive; KCNQ2 block: inactive

How did NC(=O)/C(=C\c1ccccc1)NC(=O)c1ccc(NC(=O)c2ccccc2)cc1 do in these assays?
KCNQ2 block: inactive

Results for O=C(CNC(=O)c1ccc(OC(F)F)cc1)Nc1cccc(S(=O)(=O)N2CCCC2)c1 ?
KCNQ2 enhance: inactive; KCNQ2 block: inactive

Results for Cn1c(=O)c(C(=O)c2ccccc2)nc2ccccc21 ?
KCNQ2 enhance: inactive; KCNQ2 block: inactive

Results for COC(=O)CN1C(=O)Nc2ccc(Br)cc2C1c1ccccc1Cl (stereo not given) ?
KCNQ2 enhance: 15; KCNQ2 block: inactive; Kir21 conf inh: inactive; HEK293 ctr: inactive; CHO-K1 Tl ctr: inactive; KCNQ1 pot spec: active; KCNQ2 pot conf: 38; Kir2-1 sel: inactive; KCNQ2 W236L pot: 6.9%

Results for COc1ccc(-c2c[n+](CC(=O)OC3CC(C)CCC3C(C)C)c3n2CCC3)cc1 (stereo not given) ?
KCNQ2 enhance: inactive; KCNQ2 block: inactive

How did O=C(NCc1ccc(F)cc1)Nc1cccc(Cl)c1 do in these assays?
KCNQ2 enhance: 5.8; KCNQ2 block: inactive; Kir21 conf inh: inactive; HEK293 ctr: inactive; CHO-K1 Tl ctr: 87; KCNQ1 pot spec: 54; KCNQ2 pot conf: 13; Kir2-1 sel: inactive; KCNQ2 W236L pot: inactive

Results for Cc1ccc2cc(CN(Cc3ccco3)C(=O)NCc3ccccc3)c(=O)[nH]c2c1C ?
KCNQ2 block: inactive

What do the screens show for `CCOc1ccc(-n2cc(-c3ccccc3)c3c(=S)nc[nH]c32)cc1`?
KCNQ2 enhance: 6.9; KCNQ2 block: inactive; Kir21 conf inh: inactive; HEK293 ctr: 148%; CHO-K1 Tl ctr: 11; KCNQ1 pot spec: inactive; KCNQ2 pot conf: 0.0; Kir2-1 sel: inactive; KCNQ2 W236L pot: inactive

What do the screens show for `CCOC(=O)CSc1nnc([C@H](Cc2ccccc2)NC(=O)OC(C)(C)C)o1`?
KCNQ2 block: inactive

How did O=C(Cc1ccccc1)Nc1ccccc1N1CCOCC1 do in these assays?
KCNQ2 block: inactive

What do the screens show for `CCn1c(S(=O)(=O)O)nc2ccccc21`?
KCNQ2 block: inactive

How did N/C(=N\OC(=O)CCC1CCCCC1)c1cccc([N+](=O)[O-])c1 do in these assays?
KCNQ2 enhance: 11; KCNQ2 block: inactive; Kir21 conf inh: inactive; HEK293 ctr: inactive; CHO-K1 Tl ctr: 24; KCNQ1 pot spec: inactive; KCNQ2 pot conf: 30; Kir2-1 sel: inactive; KCNQ2 W236L pot: inactive

Results for Cc1ccc(NC(=O)c2ccc(OC(=O)C(C)Oc3ccc(Cl)cc3C)cc2)cc1 (stereo not given) ?
KCNQ2 block: inactive

Results for O=C(NC(=S)Nc1ccccc1)c1cc(-c2ccccc2)nc2ccccc12 ?
KCNQ2 enhance: 16.9; KCNQ2 block: inactive; Kir21 conf inh: inactive; HEK293 ctr: 131.0%; CHO-K1 Tl ctr: inactive; KCNQ1 pot spec: inactive; KCNQ2 pot conf: 1.7; Kir2-1 sel: inactive; KCNQ2 W236L pot: inactive

What do the screens show for `CC1CCN(CC(O)CN2c3ccccc3Sc3ccccc32)CC1` (stereo not given)?
KCNQ2 block: inactive

Results for Oc1ccc(N=Nc2ccc3c(c2)OCCO3)c2ncccc12 ?
KCNQ2 enhance: 12; KCNQ2 block: inactive; Kir21 conf inh: inactive; HEK293 ctr: inactive; CHO-K1 Tl ctr: 2.9; KCNQ1 pot spec: inactive; KCNQ2 pot conf: inactive; Kir2-1 sel: inactive

What do the screens show for `O=C(Nc1ccnn1C1CCN(Cc2cc3ccccc3[nH]2)CC1)C1CCOC1` (stereo not given)?
KCNQ2 enhance: 5.7; KCNQ2 block: inactive; Kir21 conf inh: inactive; HEK293 ctr: inactive; CHO-K1 Tl ctr: inactive; KCNQ1 pot spec: 1.5; KCNQ2 pot conf: 42; Kir2-1 sel: inactive; KCNQ2 W236L pot: inactive

What do the screens show for `CCCCN(CCCC)C(=S)N/N=C/c1c(C)[nH]n(-c2ccccc2)c1=O`?
KCNQ2 enhance: 6.7; KCNQ2 block: inactive; Kir21 conf inh: inactive; HEK293 ctr: inactive; CHO-K1 Tl ctr: 0.0; KCNQ1 pot spec: inactive; KCNQ2 pot conf: inactive; Kir2-1 sel: inactive

What do the screens show for `Cc1ccc(-c2nc3ccccc3c(=O)n2O)cc1`?
KCNQ2 enhance: inactive; KCNQ2 block: inactive

Results for COCCCn1c(SCC(=O)NC2CCCCC2)nnc1-c1ccco1 ?
KCNQ2 enhance: inactive; KCNQ2 block: inactive

What do the screens show for `Cc1ccc(NC(=O)C2CC2c2ccccc2)c([N+](=O)[O-])c1` (stereo not given)?
KCNQ2 enhance: 11; KCNQ2 block: inactive; Kir21 conf inh: inactive; HEK293 ctr: inactive; CHO-K1 Tl ctr: inactive; KCNQ1 pot spec: inactive; KCNQ2 pot conf: 7.1; Kir2-1 sel: inactive; KCNQ2 W236L pot: 40%

How did O=C(Nc1ncccc1O)c1ccc(Oc2ccccc2)cc1 do in these assays?
KCNQ2 block: inactive

How did Cc1c(-n2c(=O)n(Cc3ccccc3)c(=O)c3[nH]cnc32)cccc1S(C)=O (stereo not given) do in these assays?
KCNQ2 enhance: inactive; KCNQ2 block: inactive

What do the screens show for `CCC(C)C(NC(=O)OCc1ccccc1)C(=O)NC(Cc1ccc(O)cc1)C(=O)OC` (stereo not given)?
KCNQ2 enhance: inactive; KCNQ2 block: inactive

What do the screens show for `C#CCn1c(=NC(=O)CSC(C)=O)sc2cc(F)ccc21`?
KCNQ2 enhance: 20.3; KCNQ2 block: inactive; Kir21 conf inh: inactive; HEK293 ctr: inactive; CHO-K1 Tl ctr: inactive; KCNQ1 pot spec: inactive; KCNQ2 pot conf: 62.3; Kir2-1 sel: inactive; KCNQ2 W236L pot: 36.2%
